Shown are actives, neighbours in structure and some others; about 2.3% of the full set was active somewhere.
Shn3 inh set2 – inhibitors of Schnurri-3 3'UTR reporter in osteoblasts; Clone20 osteoblast Shn3 3'UTR firefly luciferase, 24 h; inhibition, % at 12.5 µM; 360,000 compounds, 0.52% hits; AID 588674;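 active = mean inhibition of at least 75% with every replicate also reaching 75%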;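 also: 0% = median of neutral control wells and 100% = pilot-screen positive control compound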
EBV LMP1 NFkB – reduces LMP1-driven NF-kappaB luciferase signal; LMP1-induced NF-kappaB luciferase reporter cells, luminescence; inhibition, % at 12.5 µM; 350,000 compounds, 0.69% hits; AID 504558; in the data active = inhibition above about 41%;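 also: 0% = neutral control wells and 100% = reference inhibitor control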
MITF TRPM1 inh – reduces MITF-dependent TRPM1 promoter luciferase signal. SK-MEL-5 TRPM1 promoter luciferase, 24 h. inhibition, % at 12.5 µM. 330,000 compounds, 0.83% hits. AID 488899;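 active = mean inhibition across replicates of 60% or more, whatever share of single replicates reaches that level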
Gli-Sufu block – antagonists of Gli-Sufu signaling. 340,000 compounds, 0.74% hits. Sufu-KO-LIGHT fibroblasts, Gli luciferase reporter luminescence. AID 588413. inhibition, % at 5 µM;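 active = inhibition above about 55%, limit read from the data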;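 also: 0% = DMSO-treated cells and 100% = wells with medium but no cells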
Jurkat NFkB inh – inhibitors of the PMA/ionomycin-induced NF-kB reporter in Jurkat cells | PMA/ionomycin-induced NF-kB luciferase reporter, luminescence | inhibition, % at 4 µM | 330,000 compounds, 0.53% hits | AID 435003; in the data active = inhibition above about 50%
697 NFkB inh – inhibitors of the PMA/ionomycin-induced NF-kB reporter in 697 B cells; 697 B-cell NF-kB luciferase reporter, 16 h; inhibition, % at 4 µM; 330,000 compounds, 0.33% hits; AID 435022; in the data active = inhibition above about 35%
The depositor's hits bear a star.

`CC1S/C(=C(\C#N)C(=O)NCc2ccco2)N(Cc2ccco2)C1=O` (configuration not stated) gave Shn3 inh set2 1, EBV LMP1 NFkB 41*, MITF TRPM1 inh 3, Gli-Sufu block -5, Jurkat NFkB inh 18 and 697 NFkB inh 10.
`Cc1c(C(=O)NCc2ccccc2C(F)(F)F)sc(=O)n1Cc1ccc(S(=O)(=O)N(C)C)cc1` gave Shn3 inh set2 14.
Cc1nn(Cc2ccccc2Cl)c(C)c1C(=O)NCCN1C(=O)S/C(=C\c2ccccc2)C1=O was read as Shn3 inh set2 13, EBV LMP1 NFkB -4, MITF TRPM1 inh 7, Gli-Sufu block 8, Jurkat NFkB inh 12 and 697 NFkB inh 3.
Screening CC1=NN(C(C#N)c2c(C)nn(Cc3ccccc3)c2C)C(C)(C)C1 (configuration not stated) returned Shn3 inh set2 -3, EBV LMP1 NFkB 57*, MITF TRPM1 inh 2, Gli-Sufu block 1, Jurkat NFkB inh 2 and 697 NFkB inh -6.
`COc1ccc(NC(=O)CN(C)C(=O)c2cccnc2Sc2ccc(C)c(C)c2)cc1` gave Shn3 inh set2 10, EBV LMP1 NFkB -10, MITF TRPM1 inh 2, Gli-Sufu block -7, Jurkat NFkB inh 4 and 697 NFkB inh -6.
Screening CCOC(=O)/C(=C\c1ccccc1)C(=O)CCN1CCOCC1 returned Shn3 inh set2 21, EBV LMP1 NFkB 1, MITF TRPM1 inh 84* and Gli-Sufu block -8.
For Cc1cc(C)n(CCC(=O)N/N=C/c2ccc(O)cc2)n1 the results were Shn3 inh set2 2, EBV LMP1 NFkB 5, MITF TRPM1 inh -15, Gli-Sufu block 5, Jurkat NFkB inh -1 and 697 NFkB inh -21.
Screening COc1cccc(C2Nc3ccc4ccccc4c3C3=C2C(=O)CCC3)c1O (configuration not stated) returned Shn3 inh set2 16, EBV LMP1 NFkB 15, MITF TRPM1 inh 64*, Gli-Sufu block 4, Jurkat NFkB inh -23 and 697 NFkB inh -14.
`Cc1ccsc1C1Nc2ccc3ncccc3c2C2=C1C(=O)CC(C)(C)C2` (configuration not stated) gave Shn3 inh set2 17, EBV LMP1 NFkB 5, MITF TRPM1 inh 29, Gli-Sufu block 3, Jurkat NFkB inh 12 and 697 NFkB inh -3.
`COc1cc(OC)cc(-c2cc3ccc(OC)cc3cn2)c1` gave Shn3 inh set2 -66, EBV LMP1 NFkB -23, MITF TRPM1 inh -64, Gli-Sufu block -132, Jurkat NFkB inh -56 and 697 NFkB inh -228.
For COc1ccc(C=C2CS(=O)(=O)CC(=Cc3ccc(OC)cc3)C2=O)cc1 the results were Shn3 inh set2 71 and EBV LMP1 NFkB 91*.
Screening Cn1nnnc1Sc1ncnc2scc(-c3ccccc3C(F)(F)F)c12 returned Shn3 inh set2 -10, EBV LMP1 NFkB 4, MITF TRPM1 inh 43, Gli-Sufu block 28, Jurkat NFkB inh -27 and 697 NFkB inh -60.
Screening Oc1cccc2cc(Nc3ccccc3)cnc12 returned Shn3 inh set2 95*.
For CCOc1ccc(Cl)cc1-c1cc(C(=O)NC(C)C)[nH]n1 the results were Shn3 inh set2 -21.
Screening C=CC[N+](C)(C)C/C(Cl)=C(\Cl)c1ccccc1 returned Shn3 inh set2 22, EBV LMP1 NFkB 49*, MITF TRPM1 inh 1, Gli-Sufu block 8, Jurkat NFkB inh 0 and 697 NFkB inh 12.
For O=c1ccnc(SCCC(F)=C(F)F)[nH]1 the results were Shn3 inh set2 -11, EBV LMP1 NFkB 0, MITF TRPM1 inh 9, Gli-Sufu block 1, Jurkat NFkB inh 9 and 697 NFkB inh 11.
Cc1c(CCO)c(=O)n2n1CCCC2 was read as Shn3 inh set2 -20, EBV LMP1 NFkB 52*, MITF TRPM1 inh -2 and Gli-Sufu block 5.
`OC(COc1ccc(CNCCc2ccc(C(F)(F)F)cc2)cc1)CN1CCCCC1` (configuration not stated) gave Shn3 inh set2 34, EBV LMP1 NFkB -13, MITF TRPM1 inh 94*, Gli-Sufu block 31, Jurkat NFkB inh 5 and 697 NFkB inh -4.
For COc1ccc(N2C(=O)CSC2c2ccc([N+](=O)[O-])cc2)cc1 (configuration not stated) the results were Shn3 inh set2 -6, EBV LMP1 NFkB 8, MITF TRPM1 inh -1, Gli-Sufu block 10, Jurkat NFkB inh 2 and 697 NFkB inh 0.
Screening COc1cccc(-c2nnc3n2N=C(C(C)(C)C)CS3)c1 returned Shn3 inh set2 -3, EBV LMP1 NFkB 65*, MITF TRPM1 inh inconclusive, Gli-Sufu block -10, Jurkat NFkB inh 49 and 697 NFkB inh 5.
`CCCc1cc(=O)oc2cc(C)cc(OCC(=O)Nc3ccccn3)c12` gave Shn3 inh set2 -5, EBV LMP1 NFkB -16, MITF TRPM1 inh -10, Gli-Sufu block 9, Jurkat NFkB inh 3 and 697 NFkB inh -3.
For O=C(COC(=O)C1CCN(S(=O)(=O)c2cccs2)CC1)Nc1ccc(F)c(F)c1F the results were Shn3 inh set2 1, EBV LMP1 NFkB -7, MITF TRPM1 inh 5, Gli-Sufu block -5, Jurkat NFkB inh 9 and 697 NFkB inh 2.
`Fc1ccccc1NC(=S)NCCc1ccc(Cl)cc1` gave Shn3 inh set2 -33, EBV LMP1 NFkB -44, MITF TRPM1 inh -90, Gli-Sufu block -42, Jurkat NFkB inh -34 and 697 NFkB inh -42.
Screening COc1ccc2cc3c(N)nn(C(=O)C4CCC(C(C)(C)C)CC4)c3nc2c1 (configuration not stated) returned Shn3 inh set2 -4, EBV LMP1 NFkB 75*, Gli-Sufu block -29, Jurkat NFkB inh 18 and 697 NFkB inh -28.
`COc1cc(N2C(=O)C=CC2=O)ccc1N1C(=O)C=CC1=O` gave Shn3 inh set2 98*, EBV LMP1 NFkB 49*, MITF TRPM1 inh 74* and Gli-Sufu block 17.
CCN(CC)CCNC(=O)C(=O)Nc1cc2c3c(c1)CCN3C(=O)CC2 was read as Shn3 inh set2 -17, EBV LMP1 NFkB -15, MITF TRPM1 inh 9, Gli-Sufu block 4, Jurkat NFkB inh -18 and 697 NFkB inh -42.
`Oc1c(N=NC(=S)Nc2ccccc2F)c2ccccc2n1Cc1ccc(Cl)cc1` gave Shn3 inh set2 50, EBV LMP1 NFkB 39, MITF TRPM1 inh 16, Gli-Sufu block 7, Jurkat NFkB inh 5 and 697 NFkB inh -13.

Source: PubChem
